Seven compounds from PubChem BioAssay (Tox21) can be followed below.

Several values for one entry are separate records, joined by “and”; a condition that tells them apart may be missing. Identical values can stand only once. Records with an inconclusive call do not appear. More than one record can exist for a structure, and the calls need not agree. Activity calls are given as the source filed them. Unless noted, the call rests on the fitted dose curve; in most records, active means well fitted curve in the direction sought with a large enough effect in the repeat runs; inconclusive means weak or mixed curves; inactive means no such curve, though single readings can be large; an effect the other way counts as inactive or inconclusive.

The nature of test [1]: qHTS assay to identify small molecule antagonists of the sonic hedgehog signaling (Shh) pathway (AID 1259369; calls by dose curve; further: nearly all actives have a fitted effect of over 45% in size; further: potency means the concentration at half of the fitted maximal effect). In outline: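 Gli1 transcriptional reporter (firefly Luc) in NIH/3T3 background, conditioned-medium activated. 24hr exposure, luminescence endpoint.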
Background: qHTS replaces the single test concentration by a dilution series.

Test [2] can be described thus: qHTS assay to identify small molecule agonists of the estrogen receptor beta (ER-beta) signaling pathway - cell viability counter screen (AID 1259380). Further: nearly all actives have a fitted effect of over 30% in size. Further: potency means the concentration at half of the fitted maximal effect. The essentials: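 In this qHTS counter screen, HEK293T cells carrying an ER-beta/UAS beta-lactamase reporter, grown in 2% charcoal-stripped FBS, received compound for 16 hr; ATP-based CellTiter-Glo luminescence was then read after 30 min at room temperature.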

Test [3] can be described thus: qHTS assay to identify small molecule antagonists of the estrogen receptor beta (ER-beta) signaling pathway - cell viability counter screen (AID 1259382). Further: nearly all actives have a fitted effect of over 55% in size. Further: potency means the concentration at half of the fitted maximal effect. In outline:
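HEK293T ER-beta-UAS-bla, 2% charcoal-stripped FBS; compounds + 1nM E2 16 hr 37C; CellTiter-Glo luminescence, 30 min RT.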

The target in test [4] is Estrogen receptor (Homo sapiens) (UniProt P03372). Description: qHTS assay to identify small molecule agonists of the estrogen receptor alpha (ER-alpha) signaling pathway in the presence of an antagonist (AID 1259383; calls by dose curve; further: top concentration of the series differs between compounds; nearly all actives have a fitted effect of over 15% in size). In outline: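 ER-alpha agonism measured under antagonist challenge: 10.0nM ICI-182,780 (final) plus compound, 15 concentrations, 22hr, VM7Luc4E2 ERE-luciferase cells. Read by luminescence.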

Test [5] can be described thus: qHTS assay to identify small molecule agonists or antagonists of the thyroid stimulating hormone receptor (TSHR) signaling pathway - wild type cell line counter screen (AID 1259384; calls by dose curve). The essentials:
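Wild-type Hek293 cells, 800/well, 18 h at 37C, then compound with Ro20-1724 for 30 min RT. cAMP by HTRF (cAMP-d2/anti-cAMP cryptate), 1 h RT, fluorescence read. 15 concentrations, triplicates.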

Test [6] concerns the target Thyrotropin receptor (Homo sapiens) (UniProt P16473). Description: qHTS assay to identify small molecule antagonists of the thyroid stimulating hormone receptor (TSHR) signaling pathway (AID 1259385; calls by dose curve; further: nearly all actives have a fitted effect of over 20% in size). The essentials:
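TSHR-HEK293 cells (800/well) plated 18 h, then compounds with Ro20-1724 and TSH at 1.5 ng/mL final, 30 min at room temperature. cAMP quantified by HTRF (cAMP-d2/anti-cAMP-cryptate, 1 h); 15 concentrations in triplicate.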

Test [7] is described as follows: qHTS assay to identify small molecule agonists of the estrogen receptor alpha (ER-alpha) signaling pathway in the presence of an antagonist - cell viability counter screen (AID 1259386).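 Further: cells exposed to compounds for 22 h at 37 °C before the viability read; nearly all actives have a fitted effect of over 30% in size.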 Further: potency means the concentration at half of the fitted maximal effect. In outline: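 Steps: 5-day stripped-FBS culture; seed and incubate 24hr; add ICI-182,780 (10.0nM final); pin 15-point compound titration; incubate 22hr at 37C; add CellTiter-Fluor at 21hr; read fluorescence.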

Test [8] in a line: qHTS assay to identify small molecule antagonists of the progesterone receptor (PR) signaling pathway - cell viability counter screen (AID 1346798). Further: nearly all actives have a fitted effect of over 50% in size. Further: potency means the concentration at half of the fitted maximal effect. The essentials: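 Same-well multiplex: after 16 hr at 37C with compound and R5020 stimulation, HEK293T cells carrying a UAS-bla reporter received LiveBLAzer substrate (2 hr RT), then CellTiter-Glo (30 min RT) for luminescent viability.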

A short description of test [9]: qHTS assay to identify small molecule agonists of the progesterone receptor (PR) signaling pathway - cell viability counter screen (AID 1346799; calls by dose curve; further: nearly all actives have a fitted effect of over 45% in size; further: potency means the concentration at half of the fitted maximal effect). In outline:
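Counter screen for cytotoxicity: compound-treated PR-UAS-bla HEK293T cells (16 hr, 37C, 5% CO2) were assayed with CellTiter-Glo, luminescence measured after 30 min at room temperature.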

The nature of test [10]: qHTS assay to identify small molecule agonists of the TGF-beta/Smad signaling pathway - cell viability counter screen (AID 1346829). Further: nearly all actives have a fitted effect of over 45% in size. Further: potency means the concentration at half of the fitted maximal effect. In outline: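 Luminescence from CellTiter-Glo, read after a 30 min room-temperature incubation, gives cell viability of SBE-bla HEK 293T cells treated 5 hr with compounds at 37 C.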
Test [11] deals with Thyrotropin-releasing hormone receptor (Homo sapiens) (UniProt P34981). Description: qHTS assay to identify small molecule antagonists of the thyrotropin-releasing hormone receptor (TRHR) signaling pathway (AID 1346877; active means well fitted inhibition curve with a large enough effect in the repeat runs, not every such curve was filed as active; further: series mostly up to about 51 µM). The essentials: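 Human TRHR in HEK293 cells; inhibition of the intracellular calcium rise triggered by 1 nM TRH was followed by fluorescence over 3 min. Compounds were run at 15 concentrations, three replicates each.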

The target is the same in test [12]. Description: qHTS assay to identify small molecule agonists of the thyrotropin-releasing hormone receptor (TRHR) signaling pathway (AID 1346891; calls by dose curve;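 further: HEK293 cells expressing TRHR with calcium dye readout; series mostly up to about 58 µM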). In outline:
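Agonist-mode calcium mobilisation screen: TRHR-transfected HEK293 cells cultured overnight (18 h), dye-loaded for 2 h at 37 °C, exposed to compounds, and monitored by fluorescence for 3 min.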

Test [13] can be described thus: qHTS assay to identify small molecule agonists of the androgen receptor (AR) signaling pathway in the presence of an antagonist - cell viability counter screen (AID 1259379). Further: nearly all actives have a fitted effect of over 25% in size. Further: potency means the concentration at half of the fitted maximal effect. The essentials:
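Counter screen for cell viability run in parallel with the AR agonist-mode luciferase assay. MDA-kb2 cells were co-treated with nilutamide (3.0uM final) and compounds, then incubated 16 hr at 37C, and CellTiter-Fluor fluorescence was measured.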

Test [14] has as its target Androgen receptor (Homo sapiens) (UniProt P10275). Description: qHTS assay to identify small molecule agonists of the androgen receptor (AR) signaling pathway in the presence of an antagonist (AID 1259381; calls by dose curve; further: nearly all actives have a fitted effect of over 15% in size). The essentials: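 AR antagonist background: nilutamide 3.0uM final. Cell line: MDA-kb2, MMTV-driven luciferase, responsive to both AR and GR. Exposure 16hr, 37C, no CO2; ONE-Glo luminescence.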

Test [15] has as its target Progesterone receptor (Homo sapiens) (UniProt P06401). Description: qHTS assay to identify small molecule agonists of the progesterone receptor (PR) signaling pathway (AID 1346784; calls by dose curve; further: nearly all actives have a fitted effect of over 30% in size). In outline:
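Agonist mode, quantitative HTS format in a HEK 293T line expressing a UAS-controlled beta-lactamase reporter; 16 hr compound exposure at 37C in 2% charcoal-stripped FBS, then LiveBLAzer B/G FRET fluorescence.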

The target is the same in test [16]. Description: qHTS assay to identify small molecule antagonists of the progesterone receptor (PR) signaling pathway (AID 1346795; active means well fitted inhibition curve with a large enough effect in the signal ratio in the repeat runs, not every such curve was filed as active; the % refers to the signal ratio; further: potency means the concentration at half of the fitted maximal effect). The essentials:
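HEK293T PR-UAS-bla reporter cells in charcoal-stripped serum (2%) received compound after a 6 hr settling period, followed by R5020 agonist at 1 nM final; 16 hr incubation preceded the FRET substrate step and fluorescence measurement.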

A short description of test [17]: qHTS assay to identify small molecule antagonists of the TGF-beta/Smad signaling pathway - cell viability counter screen (AID 1346824). Further: nearly all actives have a fitted effect of over 50% in size. The essentials:
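SBE-bla HEK 293T cells, incubated overnight, then compound plus 0.25 ng/mL TGF-beta1 (stock added) for 5 hr at 37 C. Viability was read in the same wells by CellTiter-Glo luminescence after 30 min at room temperature.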

The nature of test [18]: qHTS assay to identify small molecule agonists of the TGF-beta/Smad signaling pathway (AID 1346859; active means well fitted activation curve with a large enough effect in the signal ratio in the repeat runs, not every such curve was filed as active; the % refers to the signal ratio; further: series mostly up to about 77 µM). In outline:
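Smad-responsive beta-lactamase reporter cells (HEK 293T) received compounds from DMSO stocks after overnight attachment, were incubated 5 hr, then treated 2 hr with FRET substrate before dual-emission fluorescence measurement (405 nm excitation).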

Thyrotropin receptor (Homo sapiens), sequence (P16473 whole entry, looked up): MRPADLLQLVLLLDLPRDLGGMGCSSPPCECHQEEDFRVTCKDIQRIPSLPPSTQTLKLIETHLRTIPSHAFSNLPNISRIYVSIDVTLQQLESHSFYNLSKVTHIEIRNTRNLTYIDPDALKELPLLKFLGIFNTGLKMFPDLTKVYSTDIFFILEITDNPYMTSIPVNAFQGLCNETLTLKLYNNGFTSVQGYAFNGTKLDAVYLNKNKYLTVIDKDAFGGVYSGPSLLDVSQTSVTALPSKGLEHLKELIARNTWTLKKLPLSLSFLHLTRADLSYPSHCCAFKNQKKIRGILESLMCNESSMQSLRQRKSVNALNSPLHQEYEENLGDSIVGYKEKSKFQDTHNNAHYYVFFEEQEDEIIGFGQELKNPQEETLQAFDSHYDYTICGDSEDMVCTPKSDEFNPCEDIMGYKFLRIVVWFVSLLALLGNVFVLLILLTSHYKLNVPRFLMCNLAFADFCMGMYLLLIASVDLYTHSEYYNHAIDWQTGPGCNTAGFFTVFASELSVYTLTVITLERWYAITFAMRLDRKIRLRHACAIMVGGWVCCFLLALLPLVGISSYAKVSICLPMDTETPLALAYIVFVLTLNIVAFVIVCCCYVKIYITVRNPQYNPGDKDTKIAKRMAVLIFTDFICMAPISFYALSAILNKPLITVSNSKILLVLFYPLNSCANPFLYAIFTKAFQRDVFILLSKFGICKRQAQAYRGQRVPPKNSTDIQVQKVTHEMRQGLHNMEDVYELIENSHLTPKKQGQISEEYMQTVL
Progesterone receptor (Homo sapiens), sequence (P06401 whole entry, looked up): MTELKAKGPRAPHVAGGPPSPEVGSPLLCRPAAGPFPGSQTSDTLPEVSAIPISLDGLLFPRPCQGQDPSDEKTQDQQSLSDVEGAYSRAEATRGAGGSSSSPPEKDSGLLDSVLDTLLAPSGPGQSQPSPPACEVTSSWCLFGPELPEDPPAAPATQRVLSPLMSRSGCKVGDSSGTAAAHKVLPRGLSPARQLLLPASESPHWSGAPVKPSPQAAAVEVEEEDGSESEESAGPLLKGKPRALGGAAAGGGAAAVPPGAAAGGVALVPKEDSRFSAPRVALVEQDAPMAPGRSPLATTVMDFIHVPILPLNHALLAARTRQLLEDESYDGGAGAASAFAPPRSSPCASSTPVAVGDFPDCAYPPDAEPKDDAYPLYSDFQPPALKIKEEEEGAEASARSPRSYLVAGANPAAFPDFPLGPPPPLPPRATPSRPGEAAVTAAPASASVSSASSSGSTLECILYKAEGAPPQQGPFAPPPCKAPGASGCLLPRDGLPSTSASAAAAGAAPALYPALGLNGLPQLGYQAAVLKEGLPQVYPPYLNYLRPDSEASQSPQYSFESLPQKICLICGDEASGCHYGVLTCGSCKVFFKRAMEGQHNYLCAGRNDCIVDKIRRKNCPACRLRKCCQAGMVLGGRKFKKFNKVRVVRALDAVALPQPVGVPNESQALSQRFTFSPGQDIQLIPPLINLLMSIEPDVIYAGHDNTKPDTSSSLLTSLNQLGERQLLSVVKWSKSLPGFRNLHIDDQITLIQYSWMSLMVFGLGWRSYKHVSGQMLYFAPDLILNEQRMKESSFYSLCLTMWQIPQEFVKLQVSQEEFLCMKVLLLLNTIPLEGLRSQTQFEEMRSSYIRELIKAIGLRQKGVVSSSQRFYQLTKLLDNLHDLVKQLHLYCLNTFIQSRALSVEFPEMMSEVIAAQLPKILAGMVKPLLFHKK
Estrogen receptor (Homo sapiens), sequence (P03372 whole entry, looked up): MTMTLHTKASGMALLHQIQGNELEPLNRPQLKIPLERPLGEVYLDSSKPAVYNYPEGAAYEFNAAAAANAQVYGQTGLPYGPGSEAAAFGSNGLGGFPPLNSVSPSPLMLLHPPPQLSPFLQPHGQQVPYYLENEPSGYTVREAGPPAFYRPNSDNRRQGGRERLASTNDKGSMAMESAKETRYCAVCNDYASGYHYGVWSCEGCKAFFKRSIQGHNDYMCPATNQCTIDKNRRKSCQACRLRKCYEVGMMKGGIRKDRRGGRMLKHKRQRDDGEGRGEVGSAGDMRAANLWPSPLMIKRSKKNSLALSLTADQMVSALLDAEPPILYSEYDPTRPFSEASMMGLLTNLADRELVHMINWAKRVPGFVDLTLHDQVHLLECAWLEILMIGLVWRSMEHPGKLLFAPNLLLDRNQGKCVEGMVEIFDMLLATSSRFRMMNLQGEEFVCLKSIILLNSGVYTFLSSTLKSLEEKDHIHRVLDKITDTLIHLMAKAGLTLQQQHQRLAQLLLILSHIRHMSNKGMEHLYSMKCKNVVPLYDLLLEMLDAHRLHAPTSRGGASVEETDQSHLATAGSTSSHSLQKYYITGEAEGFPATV
Thyrotropin-releasing hormone receptor (Homo sapiens), sequence (P34981 whole entry, looked up): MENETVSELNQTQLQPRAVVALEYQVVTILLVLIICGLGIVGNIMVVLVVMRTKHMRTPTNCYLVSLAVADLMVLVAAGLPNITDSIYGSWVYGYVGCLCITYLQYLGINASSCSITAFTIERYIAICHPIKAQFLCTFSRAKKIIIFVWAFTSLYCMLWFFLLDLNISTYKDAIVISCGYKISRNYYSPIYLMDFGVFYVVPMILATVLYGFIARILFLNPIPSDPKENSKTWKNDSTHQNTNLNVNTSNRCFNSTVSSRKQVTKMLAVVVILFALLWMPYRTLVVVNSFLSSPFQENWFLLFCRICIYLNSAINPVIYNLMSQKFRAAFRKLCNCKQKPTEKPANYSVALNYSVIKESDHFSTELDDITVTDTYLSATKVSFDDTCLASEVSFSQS
Androgen receptor (Homo sapiens), sequence (P10275 whole entry, looked up): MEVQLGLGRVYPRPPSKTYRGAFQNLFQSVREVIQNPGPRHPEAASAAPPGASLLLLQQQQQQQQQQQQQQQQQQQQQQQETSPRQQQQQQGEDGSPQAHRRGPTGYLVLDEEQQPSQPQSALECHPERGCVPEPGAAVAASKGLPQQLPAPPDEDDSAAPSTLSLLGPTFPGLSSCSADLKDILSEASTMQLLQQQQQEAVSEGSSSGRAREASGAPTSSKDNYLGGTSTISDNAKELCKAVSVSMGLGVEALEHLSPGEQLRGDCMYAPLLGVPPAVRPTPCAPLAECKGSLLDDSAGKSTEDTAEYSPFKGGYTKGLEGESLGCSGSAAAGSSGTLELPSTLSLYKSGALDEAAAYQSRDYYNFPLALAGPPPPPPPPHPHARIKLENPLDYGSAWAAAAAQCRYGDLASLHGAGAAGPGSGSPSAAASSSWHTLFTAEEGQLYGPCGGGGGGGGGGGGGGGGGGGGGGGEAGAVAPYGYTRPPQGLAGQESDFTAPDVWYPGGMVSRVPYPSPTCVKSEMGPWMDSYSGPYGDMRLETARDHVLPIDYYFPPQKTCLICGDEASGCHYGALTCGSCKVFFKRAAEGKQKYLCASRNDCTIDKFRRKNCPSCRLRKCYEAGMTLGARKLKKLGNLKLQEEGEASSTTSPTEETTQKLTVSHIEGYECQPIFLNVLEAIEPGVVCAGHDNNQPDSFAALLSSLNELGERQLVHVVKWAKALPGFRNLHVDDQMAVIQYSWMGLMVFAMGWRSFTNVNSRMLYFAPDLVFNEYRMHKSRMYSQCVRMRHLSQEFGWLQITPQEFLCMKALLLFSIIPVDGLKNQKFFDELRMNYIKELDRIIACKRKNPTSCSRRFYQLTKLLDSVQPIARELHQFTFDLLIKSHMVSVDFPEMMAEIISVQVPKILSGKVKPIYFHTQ

In the case of `CC(C)(c1ccccc1)c1ccc(O)c(C(C)(C)c2ccccc2)c1`, the Potency in test [1] was 30.4 µM (active) and 13.7 µM (active); in [2], 21.5 µM (active) and 30.6 µM (active); in test [3], 24.1 µM (active) and 30.6 µM (active); in [7], 68 µM (active); in [8], 17.1 µM (active) and 48.6 µM (active); in test [9], 42.9 µM (active) and 27.3 µM (active). Besides, the Potency in test [10] was 48.5 µM (active) and 43.6 µM (active). The Potency result in test [4], in [5], in [6] and in [11] was “inactive” in each case. In addition, in [12], the outcome was inactive.

For `O=C(O)c1nn(Cc2ccc(Cl)cc2Cl)c2ccccc12`, the Potency result in [1], in [13], in test [4], in [5], in test [6] and in test [7] was “inactive” throughout. In addition, the Potency result in test [15], in test [16], in [8], in [9], in test [17] and in test [10] was “inactive” throughout. For the same compound, in test [11], the Potency result was “inactive”. Further, the Potency in test [2] is 27.1 µM (active) and 26.6 µM (active). Moreover, the outcome in [14] and in [12] was inactive.

As for `Cl`, the Potency result in [1], in test [13], in test [2], in test [3], in test [7] and in [15] was “inactive” in each case. For the same compound, the Potency result in test [16], in test [8], in test [9], in [10] and in test [18] was “inactive” throughout.

Take `CCOP(=O)(O)OCC` (tested in a mixture with another compound): the Potency in [1] was 48.2 nM (active); in test [13] it was “inactive and 27.1 µM (active)”; in test [2] it was “inactive and 48.2 µM (active)”; in [3], “inactive and 30.4 µM (active)”; in test [7] it was “inactive and 60.6 µM (active)”; in test [16] it was “inactive and 60.6 µM (active)”. Further, in test [10], the Potency entry was “inactive and 54.5 µM (active)”. In addition, the Potency entry in test [15], in test [8], in test [9] and in test [18] was “inactive” each time.

On to `NN=C(N)N`, for which the Potency entry in [1], in test [13], in test [2], in test [3], in test [7] and in [15] was “inactive” in each case. For the same compound, the Potency entry in test [16], in test [8], in test [9], in test [17], in [10] and in test [18] was “inactive” in each case.

Consider `O=S(=O)(O)C(F)(F)C(F)(F)C(F)(F)C(F)(F)C(F)(F)C(F)(F)C(F)(F)C(F)(F)F`, for which the Potency entry in test [1], in [13], in [5], in test [6], in [7] and in test [15] was “inactive” in each case. The Potency result in [17], in test [10] and in test [18] was “inactive” each time. In addition, the Potency is 51.9 µM (active) and 48.6 µM (active) in test [2]; 46.2 µM (active) and inactive in [3]; 29.2 µM (active) and 19.3 µM (active) in test [8]; 41.2 µM (active) and inactive and 17.2 µM (active) in test [9].

As to `c1ccc(C2CO2)cc1` (stereo not given), the Potency entry in test [1], in [13], in test [2], in test [3], in test [5] and in test [6] was “inactive” in each case. Also, the Potency result in [7], in test [15], in test [16], in test [8], in test [9] and in test [10] was “inactive” each time. For the same compound, the Potency entry in [18] and in [11] was “inactive” each time. Also, the compound was classed as inactive in test [12].
